The results in this text go back to paper PMC4552634, “A New Set of Chemical Starting Points with Plasmodium falciparum Transmission-Blocking Potential for Antimalarial Drug Discovery” (PLoS ONE, 2015).

In all, about 13,000 compounds went through this assay and about 3,200 (25%) showed an effect of 50% or more. The list shows a part of the results.

In this test the test system is P. falciparum stage V gametocytes. The arrangement: BacTiter-Glo ATP luminescence viability of purified stage V gametocytes in 384-well plates, per cent inhibition versus DMSO. As to conditions: 48 h, 5 µM; inhibitor.
One may read the % Inhibition as the change of the read-out against control, counted positive when it falls. Consider `CC(=O)N(C)c1cccc(C(=O)Nc2ccc(-c3cccc(-c4nc5c(C)cccc5[nH]4)c3)cc2)c1` [TCMDC-137072], for which the “% Inhibition” value was found to be -29.92%.
As to `CCOC(=O)c1ccc(NC(=O)N[C@@H](Cc2ccccc2)C(=O)NC2CCN(Cc3ccc(O)cc3)C2)cc1` (stereo partly drawn) [TCMDC-140502], the “% Inhibition” value worked out at -28.76%.
`COc1ccc(NC(=O)[C@H](Cc2ccccc2)Nc2cc(C)nc(NCCOc3ccccc3)n2)cc1` [TCMDC-134757]: the “% Inhibition” value is on record as 13.17%.
For `CN(c1cc(NC(=O)c2cccs2)ccn1)C1CCN(Cc2cccc(F)c2)CC1` [TCMDC-135010] the value was 5.779%; for `COc1ccc(CN(C)CCCCc2ccc(NC(=O)COc3cccc4sc5ccccc5c(=O)c34)cc2)cc1OC` [TCMDC-131960], 103.7%.
`O=C(/C=C/c1ccc(CNCCN2CCOCC2)cc1)NCCc1ccccc1` [TCMDC-140901]: the “% Inhibition” value is recorded as -18.05%.
The result for `COc1ccc2c(c1)CC1CN(CCCCNC(=O)c3ccc(NC(=O)c4cc(Cl)cc(Cl)c4)cc3)CCN1C2` (stereo not shown) [TCMDC-138223] reads -15.2%; that for `CN=C(N)c1ccc(NC(=O)C=Cc2ccc(C(=O)Nc3ccc(C(N)=NC)cc3)cc2)cc1` [TCMDC-137193], 77.71%; that for `COc1ccc(CCNCCCCCCNCCc2ccc(Cl)c(Cl)c2)cc1OC` [TCMDC-131275], 106.4%.
The result for `O=C(NCCc1ccccc1)N(Cc1ccccc1-c1ccc(CNCCc2ccccc2)cc1)C1CCN(Cc2ccccc2)CC1` [TCMDC-140611] reads 104.9%; that for `CCC[C@@H]([C@@H](CC(C)C)C(=O)N[C@H](C(=O)Nc1nccs1)C(C)(C)SCCNC(=O)OCC)N(O)C=O` [TCMDC-137761], 30.89%.
`O=C(NC1CCCCN(Cc2ccccc2O)C1)c1ccc(Cl)c(Cl)c1` (stereo not drawn) [TCMDC-141736]: the “% Inhibition” value was -19.06%.
The result for `O=C1CC(C(=O)O)CC(=O)N1` [TCMDC-125482] reads 13.38%; that for `FC(F)(F)c1ccc2[nH]c(-c3ccc(-c4cccc(CNCc5ccccc5)c4)s3)nc2c1.O=C(O)C(F)(F)F` [TCMDC-132708], -60.8%; that for `COc1cc2c(cc1C(F)(F)F)N(C(=O)Nc1cccc(-c3ccc(CN(C)C)cc3)c1)CC2` [TCMDC-139014], 97.51%.
Regarding `COc1ccc2[nH]cc(C3CCN(Cc4ccc(NC(=O)c5ccc(-c6ccccc6)cc5)cc4)CC3)c2c1` [TCMDC-139069], the “% Inhibition” value is listed as 7.748%.
For `CN1CCC[C@H]1COc1ccc(CN2CC[C@H](NC(=O)c3ccc(Cl)c(Cl)c3)C2)cc1Cl` [TCMDC-140275] the value was -2.162%; for `O=C(Nc1ccc(Cl)cc1)N[C@H]1CCN(CCCCCNC(=O)C2CC2c2ccc(Cl)c(Cl)c2)C1` (stereo partly drawn) [TCMDC-136262], 1.23%; for `NC(=NCCCCCCCCN=C(N)Nc1ccc(Cl)cc1)Nc1ccc(Cl)cc1` [TCMDC-131828], 83.63%.
For the compound `O=S(=O)(Nc1ccc(CCN2CCC(N3CCCCC3)CC2)cc1)c1cccc(C(F)(F)F)c1` [TCMDC-134090], the “% Inhibition” value is reported as 84.05%.
Take `CS(=O)(=O)CCNCc1cccc(-c2ccc3c(Nc4ccc(Oc5cccnc5)cc4)ccnc3c2)c1` [TCMDC-138488]: the “% Inhibition” value is recorded as -52.67%.
With `c1ccc(C(c2ccccc2)N2CCN(C(c3cccnc3)c3nnnn3C3CCCC3)CC2)cc1` (stereo not shown) [TCMDC-123571], the “% Inhibition” value is given as -4.144%.
Take `N#Cc1ccc(NC(=O)N2CCCN(CCCCCNC(=O)/C=C/c3ccc(Cl)c(Cl)c3)CC2)cc1` [TCMDC-135746]: the “% Inhibition” value was -26.45%.
For `CCC(c1ccccc1)c1nn2c(-c3cccs3)nnc2s1` (stereo not shown) [TCMDC-123825] the value was 7.835%.
The result for `O=c1[nH]c2ccc3[nH]cccc3c2c1C=Nc1ccc(N2CCN(CCO)CC2)cc1` [TCMDC-138634] reads -29.23%; that for `Cc1[nH]c(C)c(-c2ccc(-c3ccc(Cl)cc3)cc2)c(=O)c1Cl` [TCMDC-137416], 50.46%.
Take `NC(=O)c1ccsc1NC(=O)CNC(c1ccccc1)c1ccc(Cl)cc1` (stereo not drawn) [TCMDC-125330]: the “% Inhibition” value is 14.63%.
`COc1cc2c(c(Cl)c1OC)CCN(Cc1ccccc1)CC2c1ccc(NC(=O)C(F)(F)F)cc1` (stereo not shown) [TCMDC-132075]: the “% Inhibition” value was 32.93%.
Take `CCC[C@@H]([C@@H](CC1CCC(C)CC1)C(=O)N[C@@H](CO)C(=O)Nc1nccs1)N(O)C=O` (stereo partly shown) [TCMDC-138150]: the “% Inhibition” value worked out at 0.01446%.
Turning to `O=C(NCCc1cccc(Cl)c1Cl)c1ccc(N2CCN(c3ccncc3)CC2)nc1` [TCMDC-134587], the “% Inhibition” value is given as 10.14%.
The result for `CC(C)C(=O)NC(NC(=S)Nc1ccc(Br)cc1)C(Cl)(Cl)Cl` (stereo not shown) [TCMDC-124131] reads 29.56%.
For `CCn1c(-c2nonc2N)nc2c(-c3cccc(NC(=O)NC45CC6CC(CC(C6)C4)C5)c3)ncc(OCCCN)c21` [TCMDC-136246] the value was 20.74%.
For `Cc1ccc(-c2cc(C(=O)Nc3ccc(S(=O)(=O)N4CCCCC4)cc3)[nH]n2)c(O)c1` [TCMDC-124305] the value was -41.04%; for `COc1ccc(Br)cc1/C=C/C(=O)Nc1cccc(C2CCCN(C)C2)c1` (stereo not shown) [TCMDC-133710], 13.98%; for `Cc1cc2c3c(N)nc(N)nc3ccc2n1C` [TCMDC-137957], 115.7%.
For the compound `COc1ccc(-c2c(-c3ccc(OCc4ccccc4)cc3O)n[nH]c2C(F)(F)F)cc1` [TCMDC-124771], the “% Inhibition” value amounted to -11.85%.
`O=S(=O)(Nc1cc2c(cc1O)CCN(C1CCC1)CC2)c1ccc(-c2ccc(F)cc2)cc1` [TCMDC-136084]: the “% Inhibition” value is on record as -82.22%.
With `CCCNCc1ccc(-c2ccc(CN(CCOC)C(=O)c3cnc(C)cn3)cc2)nc1` [TCMDC-141534], the “% Inhibition” value is recorded as 98.71%.
For `CCc1c[nH]c2c(N3CCCS3(=O)=O)cc(C(=O)N[C@@H](Cc3ccccc3)[C@H](O)CNC(C)(C)CCCC(C)C)cc12` [TCMDC-135168] the value was 100.1%.
For `O=C(Nc1ccccc1)N(Cc1ccccc1-c1cccc(CNC2CCCC2)c1)C1CCN(Cc2ccccc2)CC1` [TCMDC-140581] the value was 108.7%.
